Most compounds without a hit are left out; they make up all but 4.8% or so of the library.
DAX1 inh-1: DAX1 (NR0B1) inhibition, primary screen | inhibition, % at 6.8 µM | 370,000 compounds, 1.1% hits | HEK293T StAR-luciferase reporter, SF-1/DAX-1 repression relief | AID 652010;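 active = inhibition above the mean over all tested compounds plus 3 SD, cut at about 3.6% in these data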;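 note: 0% = DAX-1 cells with DMSO and 100% = cells lacking DAX-1 with DMSO; higher inhibition means more luminescence from relief of DAX-1 repression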
hgDAF-12 ag: activates the H. glycines DAF-12 receptor ligand-binding domain; 370,000 compounds, 1.8% hits; HEK293 GAL4-hgDAF12 UAS-luciferase reporter, agonist luminescence; normalized to butyrate control; AID 687014; activation, % at 6.8 µM;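 active = activation above a cutoff set at the mean of all screened compounds plus 3 SD, cut at about 10% in these data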;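 note: 0% = DMSO wells and 100% = sodium butyrate wells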
DAX1 inh-2: NR0B1 (DAX1) inhibition; P51843; HEK293 Gal4-DAX1 luciferase reporter, luminescence; inhibition, % at 6.75 µM; 340,000 compounds, 0.99% hits; AID 504766;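 active = inhibition above the mean over all tested compounds plus 3 SD, cut at about 4.2% in these data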;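 note: 0% = DAX1-transfected cells with DMSO and 100% = empty-vector control cells with DMSO; inhibition shows as a rise in luminescence from relieved DAX1 repression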
Target sequence (P51843 207-470 limits assumed): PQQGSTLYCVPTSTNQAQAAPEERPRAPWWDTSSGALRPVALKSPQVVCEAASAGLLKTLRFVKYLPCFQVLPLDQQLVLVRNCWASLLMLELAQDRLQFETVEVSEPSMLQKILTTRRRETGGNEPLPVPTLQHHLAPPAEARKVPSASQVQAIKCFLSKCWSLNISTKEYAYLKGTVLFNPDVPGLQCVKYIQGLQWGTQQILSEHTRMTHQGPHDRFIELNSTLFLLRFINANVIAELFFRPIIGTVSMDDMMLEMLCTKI
SMARCA2 act: SMARCA2 function activation, primary screen; AID 652017; MG213 cells, MMTV-luciferase reporter, dexamethasone, overnight; activation, % at 9.1 µM; 370,000 compounds, 1% hits; in the data active = activation above about 7.8%;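 note: 0% = vehicle wells and 100% = reference activator wells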
hcDAF-12 act: activators of H. contortus DAF-12 nuclear receptor | HEK293 hcDAF-12 lit1-tk-luc reporter, luminescence; 0% DMSO, 100% Δ7-dafachronic acid | activation, % at 6.8 µM | 370,000 compounds, 1.4% hits | AID 652067;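 active = activation above the mean of all tested compounds plus 3 SD, cut at about 5.5% in these data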;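 note: 100% = response to 3 µM Δ7-dafachronic acid high control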
ssDAF-12 act: S. stercoralis DAF-12 activation, primary screen. AID 652126. activation, % at 6.8 µM. 370,000 compounds, 1% hits. HEK293 ssDAF-12/GRIP1 lit1-tk-luc reporter, luminescence; % of 3 µM dafachronic acid response;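 active = activation above the mean over all tested compounds plus 3 SD, cut at about 0.9% in these data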;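 note: 0% = DMSO-only wells and 100% = 3 µM delta7-dafachronic acid wells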
* marks the source's active call; other numbers are inactive results.

For CCCn1nnc(NC(=O)c2ccccc2Cl)n1 the results were DAX1 inh-1 1, hgDAF-12 ag 6, DAX1 inh-2 2, SMARCA2 act 3, hcDAF-12 act 3 and ssDAF-12 act -1.
Screening CCOC(=O)C/C(C)=N\Nc1nc(-c2ccccc2)cs1 returned DAX1 inh-1 1, hgDAF-12 ag 2, DAX1 inh-2 -1, SMARCA2 act 1, hcDAF-12 act 1 and ssDAF-12 act 1.7*.
Cc1ccccc1NC(=O)COC(=O)c1ccc2nc(C)c(C)nc2c1 was read as DAX1 inh-1 2, hgDAF-12 ag 1, DAX1 inh-2 1, SMARCA2 act 6, hcDAF-12 act 0 and ssDAF-12 act -1.
For O=C(Oc1ccc(-c2ccccc2)cc1)c1ccco1 the results were DAX1 inh-1 0, hgDAF-12 ag 5, DAX1 inh-2 1, SMARCA2 act 0, hcDAF-12 act 0 and ssDAF-12 act -1.
For O=[N+]([O-])c1ccc(NN=Cc2ccc(O)cc2)nc1 the results were DAX1 inh-1 2, hgDAF-12 ag 13*, DAX1 inh-2 6.0*, SMARCA2 act 0, hcDAF-12 act 4 and ssDAF-12 act -1.
CCOc1ccc(-n2c(=O)c3ccccc3c3ccccc3c2=O)cc1 was read as DAX1 inh-1 0, hgDAF-12 ag 0, DAX1 inh-2 4.9*, SMARCA2 act -3, hcDAF-12 act 0 and ssDAF-12 act -1.
`CC(C)NC(=O)c1ccc(NC(=O)CC2SC(N3CCCCC3)=NC2=O)cc1` (centres undefined) gave DAX1 inh-1 -1, hgDAF-12 ag -4, DAX1 inh-2 1, SMARCA2 act 1, hcDAF-12 act 2 and ssDAF-12 act 1.7*.
Screening O=C(Cc1ccc(Cl)cc1)Nc1ccc(SC(F)F)cc1 returned DAX1 inh-1 1, hgDAF-12 ag 11*, DAX1 inh-2 1, SMARCA2 act 0, hcDAF-12 act 1 and ssDAF-12 act 0.
S=c1[nH]nc(Cc2ccccc2)n1-c1cccc2ccccc12 was read as DAX1 inh-1 -1, hgDAF-12 ag -2, DAX1 inh-2 0, SMARCA2 act 0, hcDAF-12 act -1 and ssDAF-12 act -1.
`CO[C@H]1O[C@H](CBr)[C@@H](OC(=O)c2ccccc2)[C@H](O)[C@H]1O` gave DAX1 inh-1 0, hgDAF-12 ag -1, DAX1 inh-2 2, SMARCA2 act -1, hcDAF-12 act -2 and ssDAF-12 act -1.
For C[C@@H](C(=O)NCC1CCCO1)N1C(=O)N2CCc3c([nH]c4ccccc34)[C@@]2(C)C1=O (some centres undefined) the results were DAX1 inh-1 0, hgDAF-12 ag -2, DAX1 inh-2 3, SMARCA2 act 1, hcDAF-12 act 1 and ssDAF-12 act -1.
COc1ccc(-c2cc(C(=O)NC(C)C)no2)cc1 was read as DAX1 inh-1 2, hgDAF-12 ag 10*, DAX1 inh-2 1, SMARCA2 act 5, hcDAF-12 act 4 and ssDAF-12 act -1.
For O=C(O)C1CN(c2ncccc2[N+](=O)[O-])C1 the results were DAX1 inh-1 0, hgDAF-12 ag 1, DAX1 inh-2 1, SMARCA2 act -2, hcDAF-12 act -2 and ssDAF-12 act 0.
`N=c1n(CC(=O)c2ccc(Br)cc2)c2ccccc2n1Cc1ccccc1` gave DAX1 inh-1 -1, hgDAF-12 ag -2, DAX1 inh-2 0, SMARCA2 act 0, hcDAF-12 act -2 and ssDAF-12 act -1.
`C[C@@H]1CN([C@@H](C)CO)C(=O)CCCn2nncc2CO[C@@H]1CN(C)C(=O)Nc1ccnc(N2CCOCC2)c1` gave DAX1 inh-1 1, hgDAF-12 ag 0, DAX1 inh-2 6.2*, SMARCA2 act -3, hcDAF-12 act 0 and ssDAF-12 act -1.
`CCc1ccccc1NC(=O)CNC(=O)c1cn(Cc2ccccc2)nc1-c1cccnc1` gave DAX1 inh-1 2, hgDAF-12 ag -2, DAX1 inh-2 2, SMARCA2 act -3, hcDAF-12 act 0 and ssDAF-12 act -1.
Screening CCn1c(SCc2nc3ccccc3s2)nnc1-c1ccccc1 returned DAX1 inh-1 0, hgDAF-12 ag 6, DAX1 inh-2 0, SMARCA2 act 4, hcDAF-12 act 5 and ssDAF-12 act 1.

Screening results (PubChem BioAssay)
